Laboratory results as given in article PMC7862700, “An all-to-all approach to the identification of sequence-specific readers for epigenetic DNA modifications on cytosine”.

Columns and labels:
Test in all cases: DAPPL (digital affinity profiling via proximity ligation, sequencing); 10 mM Tris-HCl pH 7.5, 50 mM NaCl, 1 mM DTT, 4% glycerol, room temperature, 30 min; GST-TFs on glutathione beads, 16-mer random dsDNA library, 0.1% formaldehyde crosslink after washing; high values mean tight binding
Settings in all cases: protein: recombinant; tags: N-terminal GST; dsDNA, one strand shown
FEV = molecular target: T1, FEV (Homo sapiens, UniProt Q99581 1-238)
T1 sequence: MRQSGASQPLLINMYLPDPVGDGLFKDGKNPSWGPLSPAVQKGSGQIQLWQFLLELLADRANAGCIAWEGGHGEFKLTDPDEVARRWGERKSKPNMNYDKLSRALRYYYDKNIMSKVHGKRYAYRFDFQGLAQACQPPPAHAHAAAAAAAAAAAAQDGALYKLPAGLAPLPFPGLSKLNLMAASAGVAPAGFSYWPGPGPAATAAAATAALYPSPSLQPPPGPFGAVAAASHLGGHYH
Summary of the method: (§1)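 Binding signal is given per hexamer as its read frequency for a factor divided by its frequency in the tag-only sample. GST-fused human transcription factors were expressed in yeast, captured on glutathione beads, barcoded with DNA and pooled with that sample, then incubated with 200 nmole of a 16-mer random double-stranded DNA library in Tris/NaCl/DTT/glycerol buffer for 30 min at room temperature. The pools were then washed, crosslinked, proximity-ligated, amplified by PCR and sequenced on an Illumina NextSeq500.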

ETV5 = ETV5 (Homo sapiens, UniProt P41161 1-510)
Summary of the method: as §1

SPIC = molecular target: T2, SPIC (Homo sapiens, UniProt Q8N5J4 1-248)
T2 sequence: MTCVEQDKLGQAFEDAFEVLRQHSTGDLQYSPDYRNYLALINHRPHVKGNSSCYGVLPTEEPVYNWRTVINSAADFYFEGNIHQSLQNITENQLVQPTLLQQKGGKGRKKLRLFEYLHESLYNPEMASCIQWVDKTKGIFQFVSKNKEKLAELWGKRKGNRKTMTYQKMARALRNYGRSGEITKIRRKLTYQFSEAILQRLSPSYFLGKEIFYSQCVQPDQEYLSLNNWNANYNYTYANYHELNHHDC
Summary of the method: as §1

ELF4 = ELF4 (Homo sapiens, UniProt Q99607 1-663)
Summary of the method: as §1

ELK4 = molecular target: T3, ELK4 (Homo sapiens, UniProt P28324-2 1-405)
T3 sequence: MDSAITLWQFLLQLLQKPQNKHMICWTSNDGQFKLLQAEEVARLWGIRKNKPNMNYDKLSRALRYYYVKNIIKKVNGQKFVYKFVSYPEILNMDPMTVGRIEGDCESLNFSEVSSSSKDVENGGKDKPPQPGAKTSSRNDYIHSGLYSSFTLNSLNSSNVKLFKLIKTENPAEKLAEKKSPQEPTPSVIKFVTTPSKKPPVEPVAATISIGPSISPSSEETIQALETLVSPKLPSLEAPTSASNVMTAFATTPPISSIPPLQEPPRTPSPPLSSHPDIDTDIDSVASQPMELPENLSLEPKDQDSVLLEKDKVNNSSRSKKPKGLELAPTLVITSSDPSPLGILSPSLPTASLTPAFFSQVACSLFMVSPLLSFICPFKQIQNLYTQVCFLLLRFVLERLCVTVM
Summary of the method: as §1

ETV2 = molecular target: T4, ETV2 (Homo sapiens, UniProt O00321 1-342)
T4 sequence: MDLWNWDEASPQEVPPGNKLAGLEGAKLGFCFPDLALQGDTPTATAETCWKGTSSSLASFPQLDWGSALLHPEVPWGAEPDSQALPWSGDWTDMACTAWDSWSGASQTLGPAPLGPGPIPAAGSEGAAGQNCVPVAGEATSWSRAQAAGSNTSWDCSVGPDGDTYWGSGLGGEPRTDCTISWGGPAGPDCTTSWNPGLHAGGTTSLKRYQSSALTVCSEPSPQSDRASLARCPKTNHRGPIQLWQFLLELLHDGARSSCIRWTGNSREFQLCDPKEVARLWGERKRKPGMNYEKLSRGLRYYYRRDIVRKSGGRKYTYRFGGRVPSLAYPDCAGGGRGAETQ
Summary of the method: as §1

ELF3 = molecular target: T5, ELF3 (Homo sapiens, UniProt P78545 1-371)
T5 sequence: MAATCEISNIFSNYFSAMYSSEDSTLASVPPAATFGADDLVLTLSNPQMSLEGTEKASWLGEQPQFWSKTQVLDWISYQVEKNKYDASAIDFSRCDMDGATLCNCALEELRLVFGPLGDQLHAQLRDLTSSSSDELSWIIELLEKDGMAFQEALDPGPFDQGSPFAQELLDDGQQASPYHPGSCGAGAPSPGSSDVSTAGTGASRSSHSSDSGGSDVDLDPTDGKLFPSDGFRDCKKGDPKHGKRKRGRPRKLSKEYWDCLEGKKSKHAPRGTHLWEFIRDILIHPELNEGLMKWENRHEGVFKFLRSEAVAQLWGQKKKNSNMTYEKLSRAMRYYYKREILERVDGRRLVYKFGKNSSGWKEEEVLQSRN
Summary of the method: as §1

ETV1 = ETV1 (Homo sapiens, UniProt P50549 1-477)
Summary of the method: as §1

ERF = molecular target: T6, ERF (Homo sapiens, UniProt P50548 1-548)
T6 sequence: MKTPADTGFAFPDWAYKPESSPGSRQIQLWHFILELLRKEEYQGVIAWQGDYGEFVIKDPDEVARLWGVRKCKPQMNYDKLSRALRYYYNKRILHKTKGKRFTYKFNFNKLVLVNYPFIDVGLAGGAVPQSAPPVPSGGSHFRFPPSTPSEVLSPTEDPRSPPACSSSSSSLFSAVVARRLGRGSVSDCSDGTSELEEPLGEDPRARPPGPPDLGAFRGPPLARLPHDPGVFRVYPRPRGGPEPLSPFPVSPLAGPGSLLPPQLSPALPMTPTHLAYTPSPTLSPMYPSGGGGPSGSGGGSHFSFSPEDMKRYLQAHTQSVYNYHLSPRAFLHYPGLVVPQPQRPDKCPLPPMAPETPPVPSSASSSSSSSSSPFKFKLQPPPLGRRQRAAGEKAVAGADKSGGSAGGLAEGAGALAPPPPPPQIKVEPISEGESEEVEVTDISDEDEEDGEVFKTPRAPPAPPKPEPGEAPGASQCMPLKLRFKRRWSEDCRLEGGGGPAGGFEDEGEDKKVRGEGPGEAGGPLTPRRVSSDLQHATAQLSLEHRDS
Summary of the method: as §1

ETV3L = molecular target: T7, ETV3L (Homo sapiens, UniProt Q6ZN32 1-361)
T7 sequence: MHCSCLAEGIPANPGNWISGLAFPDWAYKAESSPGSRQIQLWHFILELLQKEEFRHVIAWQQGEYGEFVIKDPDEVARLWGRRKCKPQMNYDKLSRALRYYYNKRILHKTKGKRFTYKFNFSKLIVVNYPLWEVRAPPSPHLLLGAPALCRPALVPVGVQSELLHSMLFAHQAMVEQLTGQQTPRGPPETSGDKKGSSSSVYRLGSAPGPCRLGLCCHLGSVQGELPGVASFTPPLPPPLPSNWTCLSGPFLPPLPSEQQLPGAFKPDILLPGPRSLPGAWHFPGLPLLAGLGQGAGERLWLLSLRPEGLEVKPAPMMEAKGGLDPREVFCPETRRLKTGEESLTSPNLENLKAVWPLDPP
Summary of the method: as §1

ETS2 = molecular target: T8, ETS2 (Homo sapiens, UniProt P15036 1-469)
T8 sequence: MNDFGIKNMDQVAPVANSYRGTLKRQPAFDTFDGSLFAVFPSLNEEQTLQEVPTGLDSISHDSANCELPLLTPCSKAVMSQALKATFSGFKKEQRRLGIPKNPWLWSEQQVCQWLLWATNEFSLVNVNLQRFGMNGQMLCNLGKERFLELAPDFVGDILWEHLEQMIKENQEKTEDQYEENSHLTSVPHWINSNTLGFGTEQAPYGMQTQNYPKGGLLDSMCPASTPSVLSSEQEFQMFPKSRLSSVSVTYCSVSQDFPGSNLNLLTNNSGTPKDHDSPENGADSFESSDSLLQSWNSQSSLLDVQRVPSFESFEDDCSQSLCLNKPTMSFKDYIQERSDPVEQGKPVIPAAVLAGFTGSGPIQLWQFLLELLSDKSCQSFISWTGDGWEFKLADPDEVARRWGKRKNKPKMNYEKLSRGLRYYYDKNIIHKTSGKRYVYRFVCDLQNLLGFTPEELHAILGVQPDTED
Summary of the method: as §1

SPDEF = molecular target: T9, SPDEF (Homo sapiens, UniProt O95238 1-335)
T9 sequence: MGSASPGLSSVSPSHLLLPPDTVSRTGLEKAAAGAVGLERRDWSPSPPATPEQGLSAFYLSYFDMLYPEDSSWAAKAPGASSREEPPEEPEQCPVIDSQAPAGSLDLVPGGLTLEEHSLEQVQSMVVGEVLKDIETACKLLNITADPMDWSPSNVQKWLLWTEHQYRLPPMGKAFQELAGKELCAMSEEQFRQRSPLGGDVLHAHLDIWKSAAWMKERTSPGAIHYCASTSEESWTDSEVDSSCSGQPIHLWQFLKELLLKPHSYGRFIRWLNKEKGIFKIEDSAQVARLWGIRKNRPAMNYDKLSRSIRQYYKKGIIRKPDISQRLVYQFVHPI
Summary of the method: as §1

ETV7 = molecular target: T10, ETV7 (Homo sapiens, UniProt Q9Y603 1-341)
T10 sequence: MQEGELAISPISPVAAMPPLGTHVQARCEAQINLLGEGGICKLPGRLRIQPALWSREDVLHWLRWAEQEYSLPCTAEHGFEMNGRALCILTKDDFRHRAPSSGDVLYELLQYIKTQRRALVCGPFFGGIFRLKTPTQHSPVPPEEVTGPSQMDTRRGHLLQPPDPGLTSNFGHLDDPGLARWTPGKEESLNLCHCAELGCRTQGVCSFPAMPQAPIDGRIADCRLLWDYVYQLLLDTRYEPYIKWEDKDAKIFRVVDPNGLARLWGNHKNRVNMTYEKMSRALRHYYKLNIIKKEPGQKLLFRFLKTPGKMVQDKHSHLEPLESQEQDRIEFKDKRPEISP
Summary of the method: as §1

ELF5 = molecular target: T11, ELF5 (Homo sapiens, UniProt Q9UKW6-2 1-255)
T11 sequence: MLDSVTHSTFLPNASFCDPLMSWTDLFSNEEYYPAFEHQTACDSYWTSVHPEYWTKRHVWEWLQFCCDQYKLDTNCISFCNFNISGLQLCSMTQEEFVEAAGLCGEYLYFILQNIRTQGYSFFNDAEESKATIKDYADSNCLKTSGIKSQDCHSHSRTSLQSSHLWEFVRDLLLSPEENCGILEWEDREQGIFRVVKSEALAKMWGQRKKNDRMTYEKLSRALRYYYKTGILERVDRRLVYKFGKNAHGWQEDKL
Summary of the method: as §1

ETV3 = molecular target: T12, ETV3 (Homo sapiens, UniProt P41162-2 1-143)
T12 sequence: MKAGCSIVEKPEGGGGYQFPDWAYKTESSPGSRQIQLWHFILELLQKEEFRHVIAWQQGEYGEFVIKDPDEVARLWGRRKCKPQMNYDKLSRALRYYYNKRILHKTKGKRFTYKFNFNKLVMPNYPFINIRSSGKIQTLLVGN
Summary of the method: as §1

ETV6 = ETV6 (Homo sapiens, UniProt P41212 1-452)
Summary of the method: as §1

Chain of ETV1 (P50549 whole entry): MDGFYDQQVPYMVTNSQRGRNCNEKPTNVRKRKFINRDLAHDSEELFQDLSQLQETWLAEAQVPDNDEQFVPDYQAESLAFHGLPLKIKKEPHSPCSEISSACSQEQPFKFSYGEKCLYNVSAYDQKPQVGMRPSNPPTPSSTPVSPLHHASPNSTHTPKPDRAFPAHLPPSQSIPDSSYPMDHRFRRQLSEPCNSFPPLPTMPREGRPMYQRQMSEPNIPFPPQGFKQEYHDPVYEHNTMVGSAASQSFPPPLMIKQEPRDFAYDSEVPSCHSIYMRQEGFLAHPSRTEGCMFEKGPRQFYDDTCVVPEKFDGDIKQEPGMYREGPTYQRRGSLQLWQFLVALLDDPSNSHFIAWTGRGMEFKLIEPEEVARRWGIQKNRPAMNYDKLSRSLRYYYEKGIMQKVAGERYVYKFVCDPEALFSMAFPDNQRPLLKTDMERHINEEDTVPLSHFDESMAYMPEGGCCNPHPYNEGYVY
Chain of ELF4 (Q99607 whole entry): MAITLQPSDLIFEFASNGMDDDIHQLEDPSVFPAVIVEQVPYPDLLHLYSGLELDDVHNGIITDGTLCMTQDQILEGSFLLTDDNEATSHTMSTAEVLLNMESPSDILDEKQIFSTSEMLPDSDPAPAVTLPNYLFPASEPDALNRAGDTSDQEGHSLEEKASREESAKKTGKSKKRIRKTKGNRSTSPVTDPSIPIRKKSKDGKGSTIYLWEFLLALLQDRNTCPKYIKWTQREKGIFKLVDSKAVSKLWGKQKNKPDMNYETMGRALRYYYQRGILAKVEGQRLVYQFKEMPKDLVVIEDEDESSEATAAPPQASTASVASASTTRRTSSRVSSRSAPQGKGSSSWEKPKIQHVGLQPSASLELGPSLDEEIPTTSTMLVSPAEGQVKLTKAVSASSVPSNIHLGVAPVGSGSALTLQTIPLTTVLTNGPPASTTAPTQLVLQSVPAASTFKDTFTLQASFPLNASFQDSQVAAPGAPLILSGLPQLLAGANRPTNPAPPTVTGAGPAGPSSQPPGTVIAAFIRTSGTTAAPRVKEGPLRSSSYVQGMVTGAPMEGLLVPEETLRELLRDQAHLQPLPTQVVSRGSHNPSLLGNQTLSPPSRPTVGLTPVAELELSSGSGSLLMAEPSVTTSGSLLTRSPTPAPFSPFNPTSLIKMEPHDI
Chain of ETV5 (P41161 whole entry): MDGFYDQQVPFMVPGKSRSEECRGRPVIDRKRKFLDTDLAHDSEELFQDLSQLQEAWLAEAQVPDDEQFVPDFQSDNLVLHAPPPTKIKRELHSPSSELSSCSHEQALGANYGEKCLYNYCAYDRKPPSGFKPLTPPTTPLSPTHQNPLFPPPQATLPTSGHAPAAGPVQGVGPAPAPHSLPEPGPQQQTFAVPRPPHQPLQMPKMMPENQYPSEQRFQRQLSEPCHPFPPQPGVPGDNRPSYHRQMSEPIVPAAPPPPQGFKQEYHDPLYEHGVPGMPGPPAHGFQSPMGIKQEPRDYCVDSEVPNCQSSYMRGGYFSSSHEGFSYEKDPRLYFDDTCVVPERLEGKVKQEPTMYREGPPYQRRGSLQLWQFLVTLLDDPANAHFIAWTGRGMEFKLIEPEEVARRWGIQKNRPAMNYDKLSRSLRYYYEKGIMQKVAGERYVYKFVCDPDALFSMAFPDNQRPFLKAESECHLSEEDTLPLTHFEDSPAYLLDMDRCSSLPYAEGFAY
Chain of ETV6 (P41212 whole entry): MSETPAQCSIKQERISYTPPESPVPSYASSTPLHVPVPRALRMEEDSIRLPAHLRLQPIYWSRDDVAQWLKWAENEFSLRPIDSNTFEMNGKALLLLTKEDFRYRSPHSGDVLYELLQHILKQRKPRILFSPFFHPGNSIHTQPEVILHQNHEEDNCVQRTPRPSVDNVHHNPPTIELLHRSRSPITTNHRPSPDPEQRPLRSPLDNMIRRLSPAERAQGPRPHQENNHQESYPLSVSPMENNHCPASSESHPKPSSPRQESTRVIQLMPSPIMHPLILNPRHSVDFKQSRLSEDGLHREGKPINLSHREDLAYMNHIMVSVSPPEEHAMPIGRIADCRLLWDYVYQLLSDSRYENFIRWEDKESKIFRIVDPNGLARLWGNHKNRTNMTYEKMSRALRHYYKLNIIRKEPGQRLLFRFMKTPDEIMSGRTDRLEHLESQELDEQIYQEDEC

CCGCGC
binding signal (FEV): 1.11 fold enrichment (6-mer frequency, TF over GST control) | binding signal (ETV5): 1.21 fold enrichment (6-mer frequency, TF over GST control) | binding signal (SPIC): 1.41 fold enrichment (6-mer frequency, TF over GST control) | binding signal (ELF4): 1.07 fold enrichment (6-mer frequency, TF over GST control) | binding signal (ELK4): 1.35 fold enrichment (6-mer frequency, TF over GST control) | binding signal (ETV2): 1.29 fold enrichment (6-mer frequency, TF over GST control) | binding signal (ELF3): 1.01 fold enrichment (6-mer frequency, TF over GST control) | binding signal (ETV1): 1.06 fold enrichment (6-mer frequency, TF over GST control) | binding signal (ERF): 1.23 fold enrichment (6-mer frequency, TF over GST control) | binding signal (ETV3L): 1.08 fold enrichment (6-mer frequency, TF over GST control) | binding signal (ETS2): 1.21 fold enrichment (6-mer frequency, TF over GST control) | binding signal (SPDEF): 1.17 fold enrichment (6-mer frequency, TF over GST control) | binding signal (ETV7): 1.06 fold enrichment (6-mer frequency, TF over GST control) | binding signal (ELF5): 1.18 fold enrichment (6-mer frequency, TF over GST control) | binding signal (ETV3): 1.19 fold enrichment (6-mer frequency, TF over GST control) | binding signal (ETV6): 1.15 fold enrichment (6-mer frequency, TF over GST control)
